Only some compounds are listed: those with a hit (about 2.2% of all), similar ones and a draw of the others.
HIF act: HIF pathway transcriptional activation; U2OS HRE-luciferase reporter, luminescence; normalized: DMSO 0%, desferrioxamine 100%; activation, % at 7.5 µM (by protocol); 300,000 compounds, 0.32% hits; AID 1910;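 active = mean activation of at least 10% of the iron chelator positive control signal, with at least half of replicates also reaching 10%; inconclusive = mean and replicate majority disagree about reaching 10%; inactive = mean and most replicates under 10%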
CHT block: inhibits the human high affinity choline transporter; CHT-expressing cells, membrane potential dye, choline response; stronger effect = lower value; Q9GZV3; 310,000 compounds, 0.86% hits; B-score at 10 µM;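 active = B-score over 3 SD under the library average, and starting fluorescence ratio not unusually high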;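 note: choline stimulus applied at its EC90 after an EC20 pre-addition; B-score computed on integrated fluorescence ratio after choline addition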
VLA-4 inh: inhibition in a human VLA-4 binding assay; VLA-4 expressing cells, ligand binding flow cytometry; inhibition, % (about 7 µM as worked out from the volumes in the protocol); 330,000 compounds, 0.2% hits; in the data active = inhibition above about 50%
Target sequence (P13612 whole entry, looked up): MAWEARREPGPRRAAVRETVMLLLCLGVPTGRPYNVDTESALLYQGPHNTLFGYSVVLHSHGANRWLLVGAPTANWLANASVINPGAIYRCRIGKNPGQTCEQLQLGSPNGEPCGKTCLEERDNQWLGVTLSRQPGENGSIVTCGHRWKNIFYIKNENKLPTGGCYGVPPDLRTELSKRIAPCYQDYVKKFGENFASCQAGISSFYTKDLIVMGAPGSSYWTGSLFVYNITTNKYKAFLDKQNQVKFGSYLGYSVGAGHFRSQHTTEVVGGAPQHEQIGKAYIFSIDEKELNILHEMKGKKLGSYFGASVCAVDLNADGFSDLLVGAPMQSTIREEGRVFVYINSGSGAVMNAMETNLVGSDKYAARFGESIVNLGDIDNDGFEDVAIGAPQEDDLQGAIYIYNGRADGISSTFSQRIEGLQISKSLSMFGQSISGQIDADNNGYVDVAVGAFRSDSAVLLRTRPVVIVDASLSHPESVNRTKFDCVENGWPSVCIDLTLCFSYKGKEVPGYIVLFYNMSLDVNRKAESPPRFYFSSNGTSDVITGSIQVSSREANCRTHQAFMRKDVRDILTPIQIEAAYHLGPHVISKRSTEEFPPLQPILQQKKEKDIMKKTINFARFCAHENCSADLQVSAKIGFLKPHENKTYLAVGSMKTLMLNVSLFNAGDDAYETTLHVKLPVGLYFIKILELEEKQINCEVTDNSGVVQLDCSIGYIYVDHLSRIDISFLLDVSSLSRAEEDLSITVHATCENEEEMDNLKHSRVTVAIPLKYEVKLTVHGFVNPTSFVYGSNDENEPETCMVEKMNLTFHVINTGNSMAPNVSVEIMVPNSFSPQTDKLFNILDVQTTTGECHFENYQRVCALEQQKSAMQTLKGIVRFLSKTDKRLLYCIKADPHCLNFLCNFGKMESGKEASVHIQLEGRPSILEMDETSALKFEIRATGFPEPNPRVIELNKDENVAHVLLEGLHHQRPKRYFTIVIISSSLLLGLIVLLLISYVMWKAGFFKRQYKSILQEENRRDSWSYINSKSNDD
CHT allo act: allosteric activators of human choline transporter CHT. Q9GZV3. B-score at 10 µM. 310,000 compounds, 0.49% hits. CHT-expressing cells, membrane potential dye, choline EC20; stronger effect = higher value; LV-AA mutant CHT in HEK293 cells. AID 488977;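 active = initial fluorescence not abnormally high and integrated response B-score, plate-corrected, over 3 SD above library mean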
Platelet DG rel: platelet dense granule release activity | AID 1663 | 300,000 compounds, 0.22% hits | human platelet-rich plasma, SFLLRN dense granule ATP release, luminescence | inhibition, %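 (compounds screened at 7.5 µM in platelet-rich plasma)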;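 active = mean replicate score, as percent of positive control, at or above 50; inconclusive = mean below 50 but at least one replicate at or above 50; inactive = mean and every replicate below 50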
AI-2 QS mod: Vibrio harveyi AI-2 quorum sensing modulation; Vibrio harveyi JMH597 AI-2 luminescence/OD600 ratio, 9 h; stronger effect = lower value; strain lacks LuxN and CqsS sensors; 0 = neutral-control median; activity change, % at 7.5 µM; 300,000 compounds, 0.4% hits; AID 2094; in the data active = activity change below about -75%, passing the limit was not always enough; inconclusive = no clear call, values can overlap the other calls;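 note: luminescence divided by OD600 gain over 9 h not by final OD600 alone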
JMH597 growth: retest: inhibitors of Vibrio harveyi JMH597 growth | shares compounds with AI-2 QS mod | OD600 absorbance, 9 h; lacks LuxN and CqsS sensors | growth inhibition, % at 7.5 µM | 750 compounds, 1% hits | AID 2726;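 active = every replicate shows growth inhibition above 50%; inconclusive = at least half, but not all, replicates pass that cutoff; inactive = fewer than half of replicates pass it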
BB721 lum counter: retest counter-screen: lowers luminescence of constitutive-QS Vibrio harveyi BB721; AID 2727; 750 compounds, 95% hits; 9 h; shares compounds with AI-2 QS mod; inhibition, % at 7.5 µM;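 active = inhibition above about 80% in every replicate, not just on average, limit read from the data; inconclusive = at least half of replicates past the limit, but not all; inactive = fewer than half of replicates past the limit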
BB721 growth: retest: inhibitors of Vibrio harveyi BB721 growth | 750 compounds, 3% hits | growth inhibition, % at 7.5 µM | shares compounds with AI-2 QS mod | OD600 absorbance, 9 h;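 active = every replicate shows growth inhibition above 50%; inconclusive = at least half but not all replicates above 50% inhibition; inactive = under half of replicates above 50% inhibition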
AI-2 QS JMH597: Vibrio harveyi AI-2 signaling luminescence modulation – JMH597 strain, confirmation; 750 compounds, 97% hits; inhibition, % at 7.5 µM; shares compounds with AI-2 QS mod; Vibrio harveyi JMH597 AI-2 quorum sensing luminescence, 9 h; luxN and CqsS knockout, AI-2 only;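 active = every replicate shows more than 75% inhibition of signal versus neutral control wells; inconclusive = half to three quarters of replicates exceed 75% inhibition; inactive = fewer than half of replicates exceed 75% inhibition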
VLA-4 allo CP: confirmation of allosteric modulators of human VLA-4 integrin; shares compounds with VLA-4 inh; U937 cells, HUTS-21 LIBS mAb binding, flow cytometry; LDV ligand present at threefold Kd; inhibition, % at 6.7 µM; 1,300 compounds, 2% hits; in the data active = inhibition above about 40%
A number is an active result; 0 = inactive; ? = inconclusive; - = no result given.

SMILES | HIF act | CHT block | VLA-4 inh | CHT allo act | Platelet DG rel | AI-2 QS mod | JMH597 growth | BB721 lum counter | BB721 growth | AI-2 QS JMH597 | others
O=C(NCc1cccnc1)c1ccc(COc2ccc3c(c2)CCC3)o1 | 0 | 0 | 0 | 0 | 0 | 0 | - | - | - | -
CC(C)CC1(C)NC(=O)N(CC(=O)Nc2ccc3c(c2)CCC3)C1=O (centres undefined) | 0 | 0 | 0 | 0 | 0 | -85 | 0 | 90 | 0 | 94
c1ccc(CSc2nnc(-c3ccncc3)o2)cc1 | 0 | 0 | 0 | 0 | 0 | -88 | 0 | 95 | 0 | 96
Cc1nn(CC(=O)Nc2ccc(C(=O)N(C)C)cc2)c(=O)c2ccccc12 | 0 | 0 | 51 | 0 | 0 | -90 | 0 | 97 | 0 | 98 | VLA-4 allo CP=0
COc1ccccc1N1CCN(C(=O)c2cccc(S(=O)(=O)Nc3ccccc3F)c2)CC1 | - | - | 0 | - | - | - | - | - | - | -
O=C(NCc1cccs1)Nc1ccc(Cl)cc1 | 0 | 0 | 0 | 0 | 0 | ? | 0 | 94 | 60 | 91
O=[N+]([O-])c1ccc(N/N=C/c2cccc(O)c2O)cc1 | 0 | 0 | 0 | 0 | 0 | -82 | 0 | 93 | 0 | 96
Clc1cccc(OCc2nc(-c3ccncc3)no2)c1 | 0 | 0 | 0 | 0 | 0 | -88 | 0 | 96 | 0 | 97
O=C(O)c1ccc(N/N=C/c2cc3c(cc2[N+](=O)[O-])OCO3)cc1 | 0 | 0 | 0 | 0 | 0 | ? | 0 | 93 | 0 | 94
COc1cccc(CSc2nnc(-c3ccc(F)cc3)o2)c1 | - | 0 | 0 | 0 | 0 | -91 | 0 | 96 | 0 | 97
CC1(c2ccc(OC(F)F)cc2)NC(=O)N(CC(=O)Nc2ccc3c(c2)OCO3)C1=O (centres undefined) | 0 | 0 | 0 | 0 | 0 | -94 | 0 | 96 | 0 | 97
Clc1cccc(OCc2nnc(-c3ccccc3Br)o2)c1 | 0 | 0 | 0 | 0 | 0 | -90 | ? | 97 | 82 | 98
CC(C(=O)NCC1CCCCC1)N1CCN(S(=O)(=O)/C=C/c2ccccc2)CC1 (centres undefined) | 0 | 0 | 0 | 0 | 0 | 0 | - | - | - | - | VLA-4 allo CP=0
COc1ccc(OC)c(N=C2SCCCN2C(=O)c2ccc(N3C(=O)CCC3=O)cc2)c1 | 0 | 0 | 0 | 0 | 0 | - | - | - | - | -
COC(=O)[C@]1(Cc2ccccc2)N[C@H](CN(C)C(=O)Nc2ccc(OC)cc2)[C@@H]2C(=O)N(Cc3ccccc3)C(=O)[C@@H]21 | - | - | 0 | - | - | - | - | - | - | - | VLA-4 allo CP=0
Cc1cc(=O)n2c3ccccc3n(CC(O)CN3CCOCC3)c2c1C#N (centres undefined) | 0 | 0 | 0 | 0 | 0 | 0 | - | - | - | -
O=C(CCCCCn1nnc2ccccc2c1=O)Nc1ccccc1F | 0 | 0 | 0 | 0 | 0 | 0 | - | - | - | -
COc1ccc(S(=O)(=O)Nc2ccc(-n3cccc3)cc2)cc1 | 0 | 0 | 0 | 0 | 0 | -96 | 0 | 94 | 0 | 99
O=C(/C=C/c1ccccc1)NNc1ccc(Cl)cc1 | 0 | 0 | 55 | 0 | 0 | -97 | 0 | 100 | ? | 100 | VLA-4 allo CP=0
O=C(NCCN1CCOCC1)c1ccc(Cl)c([N+](=O)[O-])c1 | 0 | 0 | 0 | 0 | 0 | ? | 0 | 0 | 0 | 0
O=C(Cc1ccc(Cl)cc1)N/N=C/c1cccc(O)c1 | 0 | 0 | 0 | 0 | 0 | -95 | 0 | 97 | 0 | 98
CC(C)C(=O)NC(c1ccccc1)c1cc([N+](=O)[O-])c2cccnc2c1O (centres undefined) | 0 | 0 | 0 | 0 | 0 | 0 | - | - | - | -
CC(C)=CC(=O)OCC(=O)Nc1cccc([N+](=O)[O-])c1 | 0 | 0 | 0 | 0 | 0 | -89 | 0 | 95 | 0 | 97
CCSc1nsc(NC(=O)Nc2ccc(F)cc2F)n1 | 0 | 0 | 0 | 0 | 0 | ? | 82 | 94 | ? | 99
COc1ccc(CSc2nc3ccccc3[nH]2)cc1 | 0 | 0 | 0 | 0 | - | -85 | 0 | 92 | 0 | 96
SMILES | HIF act | CHT block | VLA-4 inh | CHT allo act | Platelet DG rel | AI-2 QS mod | JMH597 growth | BB721 lum counter | BB721 growth | AI-2 QS JMH597 | others
O=C(OC1CCCCC1)c1ccc(NC(=O)c2ccco2)cc1 | 0 | 0 | 0 | 0 | 0 | -79 | 0 | 85 | ? | 90
COC(=O)C(CC(=O)c1ccc(Br)cc1)n1cccn1 (centres undefined) | 0 | 0 | 0 | 0 | 0 | 0 | - | - | - | -
Cc1ccccc1C(=O)N1CCC(C(=O)Nc2ccc(C(C)C)cc2)CC1 | 0 | 0 | 0 | 0 | 0 | 0 | - | - | - | - | VLA-4 allo CP=0
O=C(CN1C(=O)N/C(=C\c2ccccc2OCc2ccc(C(=O)O)cc2)C1=O)Nc1ccccc1F | 0 | 0 | 0 | 0 | 0 | 0 | - | - | - | -
Cc1ccc(-c2nn3c(-c4ccco4)nnc3c3ccccc23)cc1S(=O)(=O)NCC1CCCO1 (centres undefined) | 0 | 0 | 0 | 0 | 0 | 0 | - | - | - | - | VLA-4 allo CP=0
c1ccc(OCc2nc(-c3cccs3)no2)cc1 | 0 | 0 | 0 | 0 | 0 | -84 | 0 | 96 | 0 | 97
COc1cc(/C=N/NC(=O)Cn2cnc3ccccc3c2=O)ccc1O | 0 | 0 | 0 | 0 | 0 | -89 | 0 | 95 | 0 | 97
Cc1noc(C)c1COc1ccc(C(=O)Nc2nnc(CC(C)C)s2)cc1 | - | - | 0 | - | - | - | - | - | - | -
CCS(=O)(=O)C1=NN2C(=N)/C(=C\c3ccc(OC(=O)c4ccco4)cc3)C(=O)N=C2S1 | 0 | 0 | 0 | 0 | 0 | 0 | - | - | - | -
CC1(c2ccccc2)NC(=O)N(CC(=O)Nc2ccc3c(c2)OCO3)C1=O (centres undefined) | 0 | 0 | 0 | 0 | 0 | -95 | 0 | 96 | 0 | 98
Cn1c(=O)n(C)c2cc(NC(=O)CCl)ccc21 | 0 | 0 | 0 | 0 | 0 | -88 | 0 | 87 | 0 | 89
CN(C)/C=N/c1ncn(-c2ncc(C(F)(F)F)cc2Cl)n1 | 0 | 0 | 0 | 0 | 0 | 0 | - | - | - | -
N/C(=N\OC(=O)COc1ccc2ccccc2c1)c1cccnc1 | 0 | 0 | 0 | 0 | 0 | -90 | 0 | 98 | 0 | 99
CCC1(c2ccccc2)NC(=O)N(CC(=O)Nc2cccc(C#N)c2)C1=O (centres undefined) | 0 | 0 | 0 | 0 | 0 | -94 | 0 | 96 | 0 | 97
O=C1CC(SCCO)C(=O)N1c1ccc(Oc2ccccc2)cc1 (centres undefined) | 0 | 0 | 0 | 0 | 0 | -83 | 0 | 91 | 0 | 92
CCCCN(Cc1ccccc1)S(=O)(=O)c1ccc2c(c1)n(C)c(=O)c(=O)n2C | 0 | 0 | 0 | 0 | 0 | 0 | - | - | - | -
Cc1c(N=Nc2ccc(O)cc2)c(=O)n(-c2ccccc2)n1C | 0 | 0 | 0 | 0 | 0 | 0 | - | - | - | -
Cc1cccc(NC(=O)CO/N=C/c2ccc3c(c2)OCO3)c1 | 0 | 0 | 0 | 0 | 0 | -89 | 0 | 96 | 0 | 97

Source: PubChem (several laboratories)
